{"source": "PubChem BioAssay AID1645855", "about": "(Buhrlage Lab, Dana-Farber Cancer Institute and Novartis …, 2021)", "note": "The campaign covered roughly 47,000 compounds. About 3,100 (6.6%) were called active. Many of the other results were omitted from the sample, so actives are more common in it than they were. A number with no mark means an inactive call. Rule as the data show it: active = inhibition above about 30%; inactive = the rest.", "data": [{"target": "Ubiquitin carboxyl-terminal hydrolase 17-like protein 5 (Homo sapiens) (UniProt A8MUK1)", "sequence (A8MUK1 whole entry, looked up)": "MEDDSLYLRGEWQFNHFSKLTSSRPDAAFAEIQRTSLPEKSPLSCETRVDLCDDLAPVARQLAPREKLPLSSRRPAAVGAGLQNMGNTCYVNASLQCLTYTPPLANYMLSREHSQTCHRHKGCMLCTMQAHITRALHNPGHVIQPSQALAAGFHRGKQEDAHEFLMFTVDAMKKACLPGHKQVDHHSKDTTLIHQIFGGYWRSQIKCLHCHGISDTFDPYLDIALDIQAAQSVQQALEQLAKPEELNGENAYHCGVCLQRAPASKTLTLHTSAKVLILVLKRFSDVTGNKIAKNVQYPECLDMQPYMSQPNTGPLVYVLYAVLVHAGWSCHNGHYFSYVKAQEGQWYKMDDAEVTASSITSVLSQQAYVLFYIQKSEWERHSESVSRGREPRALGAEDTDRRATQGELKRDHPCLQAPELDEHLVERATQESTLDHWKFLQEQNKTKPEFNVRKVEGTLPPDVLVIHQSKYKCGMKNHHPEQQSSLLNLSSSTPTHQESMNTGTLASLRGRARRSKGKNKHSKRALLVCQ", "test": "blocks human USP17 ubiquitin-rhodamine cleavage (AID 1645855)", "conditions": "purified USP17, Ub-rhodamine cleavage fluorescence, 3 h; at 50 µM; active compounds read high", "values": [{"smiles": "O=C(C1CC1)N1CCc2cc(S(=O)(=O)NCCCN3CCN(Cc4ccccc4)CC3)ccc21", "inhibition": "-6.1%"}, {"smiles": "Cc1sc(NC(=O)CCc2ccccc2)nc1-c1ccc2c(c1)N(C)C(=O)CO2", "inhibition": "-15.7%"}, {"smiles": "Cc1nn(-c2ccc(F)cc2)c(C)c1S(=O)(=O)NCc1ccc2c(c1)OCO2", "inhibition": "-23%"}, {"smiles": "Cc1ccc(-c2cc(C(F)F)n3ncc(C(=O)NCC(C)C)c3n2)cc1", "inhibition": "36.6% (active)"}, {"smiles": "C[C@H](NC(=O)Cc1ccc(Cl)cc1)C(=O)N1CCC2(CC1)NCCc1[nH]cnc12", "inhibition": "9.11%"}, {"smiles": "Cc1ccc2cc(CNc3ccccc3)c(=O)n(CC(=O)Nc3ccccc3C)c2c1", "inhibition": "84.2% (active)"}, {"smiles": "Cc1nc(NCc2ccco2)nc2c1COCC21CCN(C(=O)C(C)(C)C)C1", "note": "(stereo unspecified)", "inhibition": "-22.1%"}, {"smiles": "O=c1c2[nH]c3ccc(F)cc3c2ncn1CCN1CCCC1", "inhibition": "6.33%"}, {"smiles": "O=S1(=O)c2ccccc2O[C@H]2CCN(c3ncccn3)CC[C@@H]2N1Cc1cccnc1", "inhibition": "-37.6%"}, {"smiles": "CC1=N[C@@]2(CC[C@@H]3CN(C(=O)Nc4ccccc4C)C[C@@H]32)C(=O)N1CC1CC1", "inhibition": "-23.9%"}, {"smiles": "COc1cccc(-c2cn3c4c(=O)n(C)c(=O)n(C)c4nc3n2-c2ccc(OC)c(OC)c2)c1", "inhibition": "20.6%"}, {"smiles": "CC(C)Cc1noc(CN2CCC3(CC2)CC3c2nnc(-c3cccc(F)c3)o2)n1", "note": "(stereo unspecified)", "inhibition": "0.0905%"}, {"smiles": "O=C1Nc2ccccc2C1c1c(-c2ccccc2Cl)[nH]c2[nH]c(=O)[nH]c(=O)c12", "note": "(stereo unspecified)", "inhibition": "8.48%"}, {"smiles": "Nn1c(SCC(=O)Nc2ccccc2F)nnc1-c1n[nH]c2c1CCC2", "inhibition": "41.7% (active)"}, {"smiles": "CSc1nccc(-c2ccc(F)cc2)c1C#N", "inhibition": "82.5% (active)"}, {"smiles": "Cc1ocnc1C(=O)N[C@@H]1C[C@@H](Oc2ccccc2)[C@H](O)[C@H]1N1CCOCC1", "inhibition": "9.29%"}, {"smiles": "O=C(CSc1ncnc2c1oc1ccccc12)NC1CCCC1", "inhibition": "61.3% (active)"}, {"smiles": "COc1cccc(NC(=O)COC(=O)c2ccc(OC)c(S(=O)(=O)Nc3cc(Cl)c(OC)cc3OC)c2)c1", "inhibition": "3.55%"}, {"smiles": "CCCCN(c1ccccc1)S(=O)(=O)c1cccc(C(=O)OCC(=O)NCc2ccc3c(c2)OCO3)c1", "inhibition": "38% (active)"}, {"smiles": "N#Cc1ccc(NC(=O)COC(=O)c2ccc3ccccc3n2)cc1", "inhibition": "-197%"}, {"smiles": "CCOC(=O)c1c(NC(=O)CNc2cc(C)ccc2C)sc(Cc2ccc3c(c2)OCO3)c1C", "inhibition": "5.67%"}, {"smiles": "CCOC(=O)c1cc(C)nc2c1c(=O)n(Cc1nc(-c3ccccc3)oc1C)c(=O)n2C", "inhibition": "-6.3%"}, {"smiles": "CNc1nc(C2CCCN(C)C2)nc2c1CCN(C(=O)Cc1c[nH]c3ccccc13)C2", "note": "(stereo unspecified)", "inhibition": "-1.33%"}, {"smiles": "O=C(O)C1CCCN1C(=O)C1CCN(S(=O)(=O)c2ccccc2)CC1", "note": "(stereo unspecified)", "inhibition": "0.0755%"}, {"smiles": "CN1Cc2c(C(=O)NCC3CCCO3)ncn2-c2ccccc2S1(=O)=O", "note": "(stereo unspecified)", "inhibition": "-13.6%"}, {"smiles": "NC(=O)c1ccc(NC(=O)Cc2cc(-c3ccc(Cl)cc3)on2)cc1", "inhibition": "58.4% (active)"}, {"smiles": "COc1ccc(-c2ocnc2C(=O)NCc2ccc(OC)c(OC)c2)cc1", "inhibition": "-0.808%"}, {"smiles": "COc1cc2c(cc1OC)CN(C(=O)c1cc(=O)c3ccccc3o1)CC2", "inhibition": "8.62%"}, {"smiles": "Cc1ccc(N(C)C(=O)CCn2cnc3ccccc3c2=O)cc1", "inhibition": "-3.3%"}, {"smiles": "O=C(NCCC1=CCCCC1)c1ccc(-c2noc(-c3ccccc3)n2)s1", "inhibition": "2.81%"}, {"smiles": "COc1cccc(CNS(=O)(=O)c2cc3[nH]c4c(c3cc2C)C(=O)CCC4)c1", "inhibition": "-25.1%"}, {"smiles": "O=C1NC2(CCN(C(=O)Cc3ccccc3)CC2)Nc2cc(Cl)ccc21", "inhibition": "-2.47%"}, {"smiles": "CC(=O)Nc1nsc(N2CCC(C(=O)NCc3cccc(C)c3)CC2)n1", "inhibition": "-1.72%"}, {"smiles": "CC1CCc2c(sc(NC(=O)c3cc(-c4ccccc4)nc4ccccc34)c2C(N)=O)C1", "note": "(stereo unspecified)", "inhibition": "4.55%"}, {"smiles": "COc1ccccc1CN1C(=O)c2cc3occc3n2CC1(C)C(=O)NC1CCCCC1", "note": "(stereo unspecified)", "inhibition": "6.42%"}, {"smiles": "CC(C(=O)NCCCN1CCOCC1)C1CCN(C(=O)c2cc3ccccc3[nH]2)CC1", "note": "(stereo unspecified)", "inhibition": "-0.784%"}, {"smiles": "COc1ccc(-c2cc(C(=O)N3CCCC3c3cc(C)on3)no2)cc1", "note": "(stereo unspecified)", "inhibition": "0.23%"}, {"smiles": "CCCCc1nc2sc3c(SCC(=O)NCc4ccccc4)ncnc3c2c2c1CCC2", "inhibition": "44.6% (active)"}, {"smiles": "CN(CCc1ccccn1)C(=O)c1cc2c(=O)oc3ccccc3c2s1", "inhibition": "14.5%"}, {"smiles": "COc1ccc(NC(=O)C2=C(C)Nc3ncnn3C2c2cccc(OCc3ccc(F)cc3)c2)c(OC)c1", "note": "(stereo unspecified)", "inhibition": "51.9% (active)"}, {"smiles": "CC(=O)N1CC2(CCN(C(=O)c3ccncc3)CC2)Nc2ccccc21", "inhibition": "-3.13%"}, {"smiles": "CN1CCCN(c2nc(-c3cccnc3)nc3ccccc23)CC1", "inhibition": "-19%"}, {"smiles": "Cc1ccc(NC(=O)C2CCCN(c3ncnc4onc(C)c34)C2)nc1", "note": "(stereo unspecified)", "inhibition": "0.0336%"}, {"smiles": "O=C(CSc1nccn1C1CCCCC1)Nc1ccccc1F", "inhibition": "20.2%"}, {"smiles": "Cc1ccccc1Nc1nc(N)nc(CN2CCCC2c2cccn2C)n1", "note": "(stereo unspecified)", "inhibition": "-130%"}, {"smiles": "CN(C(=O)c1ncccn1)[C@H]1CC[C@@]2(C)C[C@H](c3ccccc3)C[C@](C)(O2)[C@@H]1O", "inhibition": "3.44%"}, {"smiles": "Nc1nc(COC(=O)c2ccoc2)nc(Nc2ccccc2)n1", "inhibition": "-3.92%"}, {"smiles": "COc1ccc2[nH]c3c(c2c1)CCN1C(=O)N([C@@H](C)C(=O)NCC(=O)O)C(=O)[C@]31C", "inhibition": "9.34%"}, {"smiles": "COc1ccc(C(=O)CC(c2ccc(Cl)cc2)S(=O)(=O)c2ccccc2)cc1", "note": "(stereo unspecified)", "inhibition": "4.59%"}, {"smiles": "Cn1c(=O)n(CCCO)c(=O)c2c1nc1n2CCCN1c1ccccc1", "inhibition": "9.32%"}, {"smiles": "Cc1c(CN2CCOC(c3cncc(-c4ccccc4F)n3)C2)cnn1C", "note": "(stereo unspecified)", "inhibition": "-0.212%"}, {"smiles": "CC(C)C(=O)Oc1cn(CCCN2CCCC2=O)c2nc(C(C)C)n3c4ccccc4nc3c12", "inhibition": "-84.6%"}, {"smiles": "O=C(COC(=O)C1CCN(S(=O)(=O)c2c(Cl)cccc2Cl)CC1)Nc1ccc2c(c1)CCC2", "inhibition": "0.533%"}, {"smiles": "CC(C)(C)c1nn(-c2ccccc2)c2[nH]c(=O)c(CNCCc3ccccc3)cc12", "inhibition": "31.9% (active)"}, {"smiles": "COc1ccc(-c2noc(-c3cccc(OCC(=O)NC(C)C)c3)n2)cc1", "inhibition": "-0.296%"}, {"smiles": "O=S(=O)(Nc1cccc(O)c1)c1ccc2oc3ccc(S(=O)(=O)Nc4cccc(O)c4)cc3c2c1", "inhibition": "39.1% (active)"}, {"smiles": "N#Cc1ccccc1Cn1c(=O)n(CCCC(=O)NCc2ccc(F)cc2)c(=O)c2ccccc21", "inhibition": "30.8% (active)"}, {"smiles": "O=C(Cn1cnc2c(sc3ccccc32)c1=O)Nc1ccc2c(c1)OCCO2", "inhibition": "23.3%"}, {"smiles": "O=C(Nc1ccccc1-c1nc2ccccc2[nH]1)c1cc(S(=O)(=O)N2CCOCC2)c(Cl)cc1Cl", "inhibition": "-21.9%"}, {"smiles": "Cc1cc(C)n2nc(CN(Cc3ccccc3)C(=O)c3ccccc3)nc2n1", "inhibition": "-5.53%"}, {"smiles": "COc1cccc(NC(=O)N2C[C@H]3CN(C(C)C)CC[C@H]32)c1", "inhibition": "-122%"}]}]}
